Inconclusive results are not listed. Where a call stands in place of a potency, no number is given. Active and inactive are the calls of the source. Calls follow the shape of the dose curve; as a rule, active = well fitted inhibition curve with a large enough effect; inconclusive = small, poorly fitted or top-dose-only effect; inactive = no such curve, though single readings can be large or run the other way.
Potency is read from the fitted curve at half-maximal effect.

The experiment deals with Zika virus NS2B-NS3 protease (unlinked complex). The experiment is described as follows: Primary screen GU Rhodamine qHTS for Zika virus inhibitors: Unlinked NS2B-NS3 protease assay (AID 1347159). Also: nearly all actives have a fitted effect of over 60% in size. Particulars: Recombinant ZIKV NS2B-NS3 protease, Rhodamine110 substrate fluorescence; series mostly up to 107 µM. The text has this: Avindra Nath, Ph.D., National Institute of Neurological Disorders and Stroke (NINDS), Bethesda, MD
Radhakrishnan Padmanabhan, Ph.D., Georgetown University (GU), Washington D.C.
Zika Virus causes congenital defects, including microcephaly and is associated with Guillain-Barre syndrome, eningoencephalitis and myelitis in infected adult. […] Using a target-based approach, we hope to establish a screening paradigm to uncover novel, cell-active NS2B-NS3 protease (Zika Virus) specific inhibitors from NCATS' collection of small molecules using qHTS.
Four assay panel was created to identify potential Zika Virus inhibitors. Namely, (1) GU unlinked NS2B-NS3 AMC tagged protease qHTS, (2) GU unlinked NS2B-NS3 Rhodamine tagged protease qHTS, (3) NINDS linked NS2B-NS3 AMC tagged protease qHTS, (4) NINDS linked NS2B-NS3 Rhodamine tagged protease qHTS. Active compounds were re-acquired and re-screened to confirm inhibition. Inhibitors were further screened against various confirmatory and counterscreens in dose response format.
Early Translation Branch (ETB)
National Center for Advancing Translational Sciences (NCATS), Rockville, MD
National Institute of Health (NIH), Bethesda, Maryland
Padmanabhan lab provided the NS2B hydrophilic domain and NS3 protease domain in a noncovalent complex used for the unlinked assay. Control compound aprotinin is obtained from Thermo Scientific (#78432; Waltham, Massachusetts). Rhodamine110 substrate ([N-Cbz]-Nle-Lys-Arg-Arg-Rhod110-Arg-Arg-Lys-Nle-[N-Cbz]) was purchased from either Genscript or Bachem.
1536-well Protease (Rhodamine110 Substrate) Assay:
Briefly, 3 microL of enzyme (25 nM final concentration), in assay buffer (10 mM Tris-HCl pH 8.0 with 0.01% Tween 20) were dispensed into a 1,536-well solid-bottom black plate (Greiner Bio One, Monroe, NC). Twenty-three nL of compounds (final concentration range 7.28 nM to 114 microM) or control Aprotinin (final concentration range 3.47 nM to 114 microM) were transferred via Wako Pin-tool (Wako Automation, Richmond, VA). Samples were incubated (room temperature, protected from light) for 15 minutes followed by a 1 microL Rhodamine110 substrate addition (1.5 microM final concentration). Plates were then immediately read on a ViewLux High-throughput CCD imager (PerkinElmer, Waltham, MA) equipped with FITC fluorescence optics (480(20) nm excitation, 540(25) nm emission), then incubated (room temperature, protected from light) for 15 minutes (~15% conversion). The change in fluorescence intensity over the 15-minute reaction period was normalized against no-inhibitor and no-enzyme controls and the resulting percent inhibition data were fitted to a 4-parameter Hill equation. Aprotinin was used as intraplate control.
Background: In qHTS, concentration-response curves come from the screen itself.
For `O=C(O)Cc1cc(I)c(Oc2ccc(O)c(I)c2)c(I)c1`, the Potency was 7.08 µM (active).

With `CO[C@H]1C[C@@H]2CC[C@@H](C)[C@@](O)(O2)C(=O)C(=O)N2CCCC[C@H]2C(=O)O[C@H]([C@H](C)C[C@@H]2CC[C@@H](OC(=O)C(C)(CO)CO)[C@H](OC)C2)CC(=O)[C@H](C)/C=C(\C)[C@@H](O)[C@@H](OC)C(=O)[C@H](C)C[C@H](C)/C=C/C=C/C=C/1C`, the Potency entry is “inactive”.

Regarding `C/C(=C\C(=O)OCCCCCCCCC(=O)O)C[C@@H]1OC[C@H](C[C@@H]2O[C@H]2[C@@H](C)[C@H](C)O)[C@@H](O)[C@H]1O`, the Potency result is “inactive”.

As to `CCN(CC)CCOCCOC(=O)C(CC)(CC)c1ccccc1`, the Potency result is “inactive”.

`CC(=O)Nc1ccc(NC(=S)NC(=O)c2ccc(C(C)(C)C)cc2)cc1`: the Potency result is “inactive”.

For the compound `C[C@H]1O[C@@H](O[C@H]2[C@@H](O)C[C@H](O[C@H]3[C@@H](O)C[C@H](O[C@H]4CC[C@@]5(C)[C@H](CC[C@@H]6[C@@H]5C[C@@H](O)[C@]5(C)[C@@H](C7=CC(=O)OC7)CC[C@]65O)C4)O[C@@H]3C)O[C@@H]2C)C[C@H](O)[C@@H]1O`, the Potency result was “inactive”.

Consider `COc1ccc(C[C@H](C)NC[C@@H](O)c2ccc(O)c(NC=O)c2)cc1`, for which the Potency result was “inactive”.

For the compound `N[C@@H](Cc1cc(I)c(Oc2ccc(O)c(I)c2)c(I)c1)C(=O)O`, the Potency is 14.1 µM (active).

As to `CC(C)(C)c1ccc(CN2CCN(C(c3ccccc3)c3ccc(Cl)cc3)CC2)cc1` (stereo unspecified), the Potency entry is “inactive”.

On to `C=C1[C@H](CO)[C@@H](O)C[C@@H]1n1cnc2c(=O)[nH]c(N)nc21`, for which the Potency entry is “inactive”.

Turning to `C=C1CC[C@H](O)CC1=C/C=C1\CCC[C@]2(C)[C@@H]([C@H](C)/C=C/[C@H](C)C(C)C)CC[C@@H]12`, the Potency is 11.2 µM (active).

These data come from PubChem BioAssay (NCATS).
